Compound activity (PubChem)
MmCpn inh – M. maripaludis TRiC chaperonin inhibition; purified Mm-Cpn ATPase, ADP Transcreener TR-FRET; Potency, µM (highest dose often 76.9 µM), inactives show top-dose activity, negative = inhibition, most hits filed as inhibitors; hit rate 0.031% among 330,000; AID 504842; further: on the % scale 0 is the no-effect control and ±100 the full control effect; nearly all actives have a fitted effect of over 80% in size
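Purified archaeal Mm-CPN (25nM final) preincubated 10 min at 37degC with compound, then 10uM ATP for 30 min at 37degC; ADP measured by HTRF Transcreener TR-FRET; buffer 30 mM TRIS pH 7.4, 100mM KCl, 5mM MgCl2, 1mM DTT.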
USP2a inh – USP2a (human) protease inhibition; AID 463254; Potency, µM (top dose mostly 38.3 µM), inactives show at the highest dose activity change, negative = inhibition, actives largely listed as inhibitors; hit rate 0.01% among 330,000; USP2 core, Ub-CHOP2 coupled fluorogenic reporter, 485/531;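 further: plate controls were DMSO wells for no effect and full inhibition by NEM control for full effect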
Target sequence (O75604 whole entry, looked up): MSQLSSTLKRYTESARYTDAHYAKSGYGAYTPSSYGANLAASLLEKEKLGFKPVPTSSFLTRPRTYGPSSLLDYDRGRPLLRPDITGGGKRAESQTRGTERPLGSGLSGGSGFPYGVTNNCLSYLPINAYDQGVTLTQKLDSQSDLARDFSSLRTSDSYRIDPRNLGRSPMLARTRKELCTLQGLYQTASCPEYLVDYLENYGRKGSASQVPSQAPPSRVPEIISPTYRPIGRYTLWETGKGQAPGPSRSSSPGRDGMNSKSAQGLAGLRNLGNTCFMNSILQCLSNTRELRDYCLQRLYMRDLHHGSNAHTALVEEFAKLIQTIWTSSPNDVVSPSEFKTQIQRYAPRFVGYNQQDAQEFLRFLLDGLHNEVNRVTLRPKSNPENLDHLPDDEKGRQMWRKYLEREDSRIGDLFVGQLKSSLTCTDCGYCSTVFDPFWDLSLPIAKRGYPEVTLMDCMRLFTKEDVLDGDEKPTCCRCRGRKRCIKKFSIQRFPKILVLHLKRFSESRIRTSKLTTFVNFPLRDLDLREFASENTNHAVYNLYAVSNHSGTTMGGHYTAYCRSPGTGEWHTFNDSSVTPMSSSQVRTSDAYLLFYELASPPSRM
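Deubiquitinase activity read as fluorescence (485/531 nm) after Ub-CHOP2 cleavage activates the enterokinase reporter on its substrate; USP2 core 10nM, Ub-CHOP2 and substrate 25nM each, 30min compound preincubation then 60min RT; data normalized to NEM, curves fitted.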
Integrin act MD – integrin-mediated muscular dystrophy alleviation activation; Potency, µM (doses to about 38.3 µM), without a hit: top-dose activation, usual class: activators; alpha7betagal myoblasts, beta-gal FDG fluorescence, 48 h; hit rate 0.064% among 350,000; AID 624291;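 further: 100% = response of the positive control SU9516; nearly all actives have a fitted effect of over 60% in size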
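Alpha7betagal+/- myoblasts (passage 13) were plated 16-24 hr, then exposed to compounds (1:260 dilution of DMSO stock) for 48 hours at 37C. After MPER lysis, β-galactosidase reporter activity was read as FDG fluorescence (ex 480/em 540) after 30 minutes.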
p53 reactivation – mutant p53 re-activation in reporter cells. H1299 p53-A138V BP100-luciferase reporter, luminescence, 24 h. Potency, µM (highest dose often 92.2 µM), for inactives: top-dose activity change, positive = activation, usual class: activators. hit rate 0.063% among 320,000; further: % of control where 0% means no effect; nearly all actives have a fitted effect of over 45% in size
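H1299 (p53-null), stable ts p53-A138V + BP100-Luc; 1000 cells/well, Opti-MEM/10% FBS; cpd 4 pt, 1:5; 24 h, 37 deg C, 5% CO2; detection reagent 10 min RT; luminescence.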
Eya2 inh – blocks the phosphatase activity of human Eya2. O00167. hit rate 0.006% among 330,000. recombinant Eya2, OMFP fluorescence dephosphorylation (OMFP is methylfluorescein phosphate). Potency, µM (titrated, usually from 76.9 µM), for inactives: top-dose activity, negative = inhibition, hits mostly inhibitors; further: on the % scale 0 is the no-effect control and ±100 the full control effect
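Eya2 protein (added as 0.2 uM solution) was preincubated with compound for 10 min at ambient temperature in 50 mM HEPES pH 7.5, 50 mM NaCl, 5 uM MgCl2, 0.05% BSA, 1 mM DTT. OMFP (added at 50 uM) then reacted 10 min; fluorescence read at 485/525 nm.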
ClpP mod – qHTS Assay for Activators of ClpP; hit rate 1.9% among 340,000; purified B. subtilis ClpP, FRET peptide cleavage, 20 min; Potency, µM (series often up to 57.5 µM), for the others: top-dose activity change, negative = active; active means well fitted falling curve with a large enough effect; inconclusive means small, poorly fitted or top-dose-only effect; inactive means no such curve, though single readings can be large or run the other way; further: the source files actives as falling curves though it sought activators and does not explain the sign; nearly all actives have a fitted effect of over 65% in size
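Purified B. subtilis ClpP, 10 microg/mL final in Tris/HCl pH8 with KCl, BSA, glycerol and Tween-20, cleaved an Abz/nitrotyrosine-quenched decapeptide. Fluorescence (ex 320, em 430) was read at 0 and 20 min at room temperature. Delta was normalized to 5.8 microM ADEP and DMSO/no-enzyme controls.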
Starred values were filed as active, the others as inactive; u = inconclusive; x = no result given; ! = not confirmed by another sample; [ ] = another dose, or the depositor's remark. The sample as a whole holds a higher share of hits than the screen did. Unless noted, the call rests on the fitted dose curve; in most records, active means well fitted curve in the direction sought with a large enough effect; inconclusive means small, poorly fitted or top-dose-only effect, or another doubt; inactive means no such curve, though single readings can be large; an effect the other way counts as inactive or inconclusive. Potency means the concentration at half of the fitted maximal effect.

SMILES	MmCpn inh	USP2a inh	Integrin act MD	p53 reactivation	Eya2 inh	ClpP mod
CCOc1cc2c(C#N)c(N3CCOCC3)nc(N)c2c(N)n1	-6%	-1%	16%	2%	-21%[15.4 µM]	32µM*
COc1ccc(Cn2c(N)c(C#N)c3nc4ccccc4nc32)cc1	0%	0%	-56%	5%	-31%	u
Cc1cc2[nH]c3ccccc3c2c(C)n1	1%	4%	-21%	u	4%	28µM*
CC(C)(C)C(=O)Nc1sc2c(c1-c1nc3ccccc3[nH]1)CCCC2	-3%	1%	5%	8%	7%	22µM*
CC(OC(=O)c1cc2c(ccc3ccccc32)oc1=O)c1nc2ccccc2s1 (centres undefined)	1%	4%	11%	5%	0%	2.8µM*
Cc1ccc(S(=O)(=O)C(CNC(=O)c2ccccc2F)c2cccs2)cc1 (centres undefined)	x	x	x	x	x	-5%
O=C(Nc1ccc(F)cc1)N(Cc1cccs1)Cc1cc2cc3c(cc2[nH]c1=O)OCO3	-4%	-1%	22%	-4%	8%	32µM*
c1ccc(-c2ccc(-c3nc(-c4cccnc4)no3)cc2)cc1	-6%	3%	-6%	36%	-2%[15.4 µM]	14µM*
CCOc1cc(N2CCOCC2)c(OCC)cc1NC(=O)c1ccc(OCc2c(C)noc2C)c(OC)c1	0%	1%	-7%	-1%	-12%	11µM*
CCC(=O)Nn1cnc2c(c1=O)C1(CCCCC1)Cc1ccccc1-2	1%	-1%	-2%	-1%	-1%	-1%
CCOC(=O)N1CCN(C(=O)c2cn(CCOC)c(=O)c3c2c2ccccc2n3C)CC1	-2%	5%	22%	-8%	-10%	14µM*
CCCCn1c(N)c(N(CCOC)C(=O)c2ccc(-c3ccc(C(C)=O)cc3)o2)c(=O)[nH]c1=O	0%	0%	-11%	4%	5%	32µM*
COc1ccc(C(=O)C2CCCN(S(=O)(=O)c3ccc(C(C)=O)cc3)C2)c(C)c1 (centres undefined)	0%	-1%	-42%	-15%	-5%	1%
Cc1sc2ccccc2[n+]1CCC[n+]1c(C)sc2ccccc21	x	x	x	x	x	-3%
CCOc1ccc(-c2nnc(SCC(=O)NCCC(C)C)nc2-c2ccc(OCC)c(OC)c2)cc1OC	x	x	x	x	x	16µM*
O=C(NCCCN1CCCC1=O)C1CCN(S(=O)(=O)c2ccccc2)CC1	1%	2%	3%	15%	11%	2%
Brc1ccc(C2C=Cc3ccccc32)cc1 (centres undefined)	x	x	x	x	x	-1%
CCC1(C)Cc2ccccc2-c2nc(NCCCO)n(-c3ccccc3)c(=O)c21 (centres undefined)	-5%	1%	-1%	-5%	-24%	3.5µM*
COC(=O)c1ccccc1NC(=O)N1CCN(C(=O)c2ccco2)CC1	0%	-1%	-6%	-5%	6%	22µM*
COc1ccc2[nH]c(C(O)C(O)c3nc4c(OC)c(OC)ccc4[nH]3)nc2c1OC (centres undefined)	x	x	x	x	x	-4%
COc1cccc2sc(NN)nc12	-4%	1%	-33%	1%	-2%	x
COc1cc2c(NC3CCN(C)CC3)nc(N3CCN(C)CC3)nc2cc1OCCCN(C)C	x	x	x	x	x	4%
COc1ccc(OC)c(/C=C/C(=O)N(C)CC(=O)Nc2ccc(C)cc2)c1	-3%	-1%	10%	-5%	-7%	28µM*
COc1ccc(OCCCn2c(CCNC(=O)C3CCCCC3)nc3ccccc32)cc1	x	x	x	x	x	-5%
CCOC(=O)c1c(NC(=O)c2nn(CC)cc2Br)sc(C)c1C	1%	-2%	-7%	-1%	-2%	35%
SMILES	MmCpn inh	USP2a inh	Integrin act MD	p53 reactivation	Eya2 inh	ClpP mod
CCCCNc1ccccc1C(=O)OCC(=O)Nc1ccc(S(N)(=O)=O)cc1	2%	-1%	-27%	1%	3%	28µM*
COc1cc2c(cc1OC)CN(C(=O)c1sccc1C)CC2	-1%	2%	8%	-1%	5%	28µM*
Cc1cc(C(=O)NCc2cc(C)n(C)n2)sc1-c1ccccc1	-7%	-2%	-36%	20%	-7%	25µM*
Cc1c(C(=O)N2CCC(c3nc4ccccc4s3)CC2)oc2ccc(Cl)cc12	x	x	x	x	x	-4%
CC(C)CCOCC(=O)Oc1ccccc1C(=O)O	-5%	5%	13%	-3%	-4%	28µM*
O=C(Cn1c(-c2cccs2)cc2cc(F)ccc21)NCCCN1CCN(c2ccccc2F)CC1	x	x	x	x	x	32µM*
CCCCNC(=O)[C@@H]1CC=C[C@@H]2CCN(Cc3ccccc3)C(=O)[C@@H]21	x	x	x	x	x	0%
CCCc1cc(=O)oc2c(C)c(OCc3nn[nH]n3)ccc12	0%	-1%	-18%	-7%	-16%	4%
COc1ccc(CCN(Cc2cc3cc(C)ccc3[nH]c2=O)C(=O)N2CCCC2)cc1OC	1%	-10%	0%	-19%	-9%	-9%
COCCCNC(=O)c1c(N)n(-c2ccc(S(N)(=O)=O)cc2)c2nc3ccccc3nc12	-6%	1%	-2%	0%	1%	16µM*
Cc1cc(NC(=O)NCc2ccccc2)c(=O)n(Cc2ccc(F)cc2)c1	2%	1%	-28%	2%	2%	x
COc1ccc(-c2c3c(=O)n(C)c(=O)n(C)c3cn2C2CCCCC2)cc1	-6%	-3%	-16%	-1%	13%	16µM*
CCCOc1ccc(-c2nnc(-c3cccs3)o2)cc1	0%	-1%	-9%	x	3%	10µM*
O=C(CSc1nc2nn(-c3ccccc3)c(=O)c-2c2n1CCCCC2)c1ccc(O)c(O)c1	1%	-2%	-15%	28µM*	-8%	1%
O=c1[nH]c(/C=C/c2cccc3ccccc23)nc2ccccc12	2%	2%	-8%	8%	-10%	x
CCCCc1cc(=O)oc2cc(C)cc(OCC(=O)O)c12	-5%	1%	11%	1%	5%	8.9µM*
COc1ccccc1C1NC(c2ccc3c(c2)OCO3)=CC(c2cc(Br)ccc2O)N1 (centres undefined)	x	x	x	x	x	-16%
O=C(CN1C(=O)c2cccc3cccc(c23)C1=O)N1CCCCCC1	2%	-2%	-4%	2%	6%	28µM*
COC(=O)c1[nH]c2ccccc2c1NC(=O)Oc1ccccc1	-11%	-1%	-24%	18%	6%	28µM*
COc1ccc(OCc2ccc(-c3nc(C#N)c(N4CCCCC4)o3)o2)cc1	x	x	x	x	x	28µM*
CC(Sc1ccc2ccccc2n1)C(=O)O (centres undefined)	-15%	3%	-14%	u	13%	-2%
CCCCC#Cc1nc(NC)c2ncn([C@@H]3O[C@H](CO)[C@@H](O)[C@H]3O)c2n1	x	x	x	x	-2%	x
CC(C(=O)N1CCN(C(=O)c2ccco2)CC1)n1sc2ccccc2c1=O (centres undefined)	-2%	2%	-30%	25%	0%	1%
COc1ccc(Cl)cc1NC(=O)C(C)n1nnc2sc3c(c2c1=O)CCCC3 (centres undefined)	x	x	x	x	x	0%
